Test results: PubChem BioAssay (NCATS)
Inconclusive results are not listed. Entries that show only a call come without a potency. Values without a mark were called inactive. Calls of active or inactive are those of the source. The call rests on the fitted dose curve; in most records, active means well fitted curve in the direction sought with a large enough effect; inconclusive means small, poorly fitted or top-dose-only effect, or another doubt; inactive means no such curve, though single readings can be large; an effect the other way counts as inactive or inconclusive.

Tests used:
[1] = molecular target: Cellular tumor antigen p53 (Homo sapiens) (UniProt P04637); experiment: Primary qHTS for small molecule compounds that upregulate eGFP-tagged delta133p53alpha (in N-terminal) cells. (AID 2060322); conditions: NCI-H358 eGFP-delta133p53alpha fluorescence, 24 h; activation: active compounds read high; further: nearly all actives have a fitted effect of over 75% in size; further: potency means the concentration at half of the fitted maximal effect; on activation: series mostly up to about 56 µM
Summary of the method: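 NCI-H358 cells pre-induced 24 h with 10 ng/ml doxycycline to express N-terminal eGFP-delta133p53alpha, then dosed 24 h at 37C without doxycycline; fixed, Hoechst-stained, GFP intensity by laser scanning cytometry, normalized to DMSO (0%) and 57.5 uM 5-azacytidine (100%).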

[2] = molecular target: Aldehyde dehydrogenase, mitochondrial (Homo sapiens) (UniProt P05091); experiment: qHTS for Inhibitors of the Aldehyde Dehydrogenase Family (ALDH2) Primary screen (AID 2061308); further: nearly all actives have a fitted effect of over 55% in size
[3] = molecular target: Retinaldehyde dehydrogenase 3 (Homo sapiens) (UniProt P47895); experiment: qHTS for Inhibitors of the Aldehyde Dehydrogenase Family (ALDH1A3) Primary screen (AID 2061315)

Cellular tumor antigen p53 (Homo sapiens), sequence (P04637 whole entry, looked up): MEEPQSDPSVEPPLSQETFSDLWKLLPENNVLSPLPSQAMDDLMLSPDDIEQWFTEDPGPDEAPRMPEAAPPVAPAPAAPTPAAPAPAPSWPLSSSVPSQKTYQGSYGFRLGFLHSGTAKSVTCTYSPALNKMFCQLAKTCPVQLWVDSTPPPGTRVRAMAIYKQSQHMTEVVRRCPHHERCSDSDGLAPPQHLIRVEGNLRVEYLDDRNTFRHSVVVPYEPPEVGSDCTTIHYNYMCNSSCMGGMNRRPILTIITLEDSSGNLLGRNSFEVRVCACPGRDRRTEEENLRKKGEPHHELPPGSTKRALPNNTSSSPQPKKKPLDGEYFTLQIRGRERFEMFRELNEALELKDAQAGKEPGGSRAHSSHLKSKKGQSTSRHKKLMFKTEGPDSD

Compound | activation [1] | Potency [2] | Potency [3] | Potency [1]
C[C@@H]1O[C@@H](O[C@H]2[C@H](O[C@H]3CC[C@@]4(C)C(CC[C@]5(C)C4C=C[C@]46OC[C@@]7(CCC(C)(C)C[C@H]74)[C@@H](O[C@@H]4O[C@@H](C)[C@H](O)[C@@H](O)[C@H]4O)C[C@]65C)[C@]3(C)CO)O[C@H](CO)[C@@H](O)[C@@H]2O[C@@H]2O[C@H](CO)[C@@H](O)[C@H](O)[C@H]2O)[C@H](O)[C@H](O)[C@H]1O (stereo not given in full) | 0% | inactive | inactive | –
C=CC1(C)CC(O)C(C(=C)C(=O)OC)C(O)C1C(=C)CO (stereo not given) | -14.5% | inactive | inactive | –
C=CC1(C)CC(OC(=O)/C(C)=C\COC(C)=O)C(C(=C)C(=O)O)C(O)C1C(=C)CO (stereo not given) | 0% | inactive | inactive | –
C/C=C/C=C/C=C/C(=O)O[C@@H]1C=C(CO)C(O)(C(=O)O)[C@@]2(C)CCCC(C)(C)[C@H]12 (stereo not given in full) | -9.92% | inactive | inactive | –
C[C@]12C=C[C@@]3(CCC4[C@](C)(CO)CCC[C@@]4(C)C3CC1)C2 (stereo not given in full) | -5.36% | inactive | inactive | –
C=CC(=O)Nc1cc(-n2c(=O)ccc3cnc4ccc(-c5ccc(NS(C)(=O)=O)cc5)cc4c32)ccc1C | – | inactive | inactive | 10.7 µM (active)
CC(=O)O[C@@H]1C[C@@]23C[C@@]24CC[C@H](O[C@@H]2OC[C@H](O)[C@H](O)[C@H]2O)C(C)(C)[C@@H]4CC[C@H]3[C@]2(C)[C@@H](O)C34O[C@H](C[C@@H](C)[C@@H]3[C@@]12C)[C@@H](C(C)(C)O)O4 | – | inactive | inactive | 3.79 µM (active)
C=C(CO[C@@H]1O[C@H](CO[C@@H]2OC[C@](O)(CO)[C@H]2O)[C@@H](O)[C@H](O)[C@H]1O)C1Cc2cc(C(C)=O)ccc2O1 (stereo not given in full) | -12.2% | inactive | inactive | –
CC(C)(C)NS(=O)(=O)c1ccc(-c2ccc3[nH]nc(N)c3c2)cc1 | 0% | inactive | inactive | –
CCC(C)(O)C(O)C(=O)OCc1ccc(O[C@@H]2O[C@H](CO)[C@@H](O)[C@H](O)[C@H]2O)cc1 (stereo not given in full) | -6.87% | inactive | inactive | –
C[C@H](O)[C@H](O)/C=C/c1cccc(O)c1CO | -15.3% | inactive | inactive | –
Cc1ccc(S(=O)(=O)NCc2ccc(C(=O)NCCN(Cc3ccccc3)C(C)C)cc2)cc1 | 3.67% | inactive | inactive | –
O=C(O)c1cccc(-c2ccc(-c3cn(C(=O)N4CCCCC4Cc4ccccc4)nn3)cc2)c1 (stereo not given) | -9.67% | inactive | inactive | –
O=C(Cn1c2ccccc2c2nc3n(c(=O)c21)CCS3)N1CCCC1 | 5.67% | inactive | inactive | –
CS(=O)(=O)c1ccc([C@H](CC2CCCC2)C(=O)Nc2nccs2)cc1 | -11.6% | inactive | inactive | –
O=C(Nc1ccc(Cl)cc1)C1CCCN(C(=O)c2cccc(-c3ccco3)c2)C1 (stereo not given) | -4.77% | inactive | inactive | –
Nc1nc2c(c(=O)[nH]1)C[C@@H](CCc1ccc(C(=O)N[C@@H](CCC(=O)O)C(=O)O)cc1)CN2 | 8.33% | inactive | inactive | –
CS/C=C/C(=O)O[C@@H]1CCC2=CC(=O)C(=C(C)C)C[C@]2(C)[C@H]1C | -1.79% | inactive | inactive | –
C[C@@H]1C[C@H]2O[C@@H]2/C=C\C=C\C(=O)Cc2c(Cl)c(O)cc(O)c2C(=O)O1 | – | inactive | inactive | 4.53 µM (active)
Nc1nc(NC2CC2)cc(-c2cccc(Cl)c2Cl)n1 | – | inactive | inactive | 6.01 µM (active)
N[C@H]1C[C@H]1c1ccc(-c2cccc(O)c2)cc1 | 1.67% | inactive | inactive | –
CC(C)CC1NC(=O)C(C)NC(=O)C(CC(C)C)OC(=O)CCCNC1=O (stereo not given) | -2.68% | inactive | inactive | –
COC(=O)C12C(=O)C(C)=C(O)C1(C)C(C)=CC1C34CCC(OC3=O)C(C)(C)C4CCC12C (stereo not given) | -16% | inactive | inactive | –
COc1ccc(CCC(=O)O)c(O[C@@H]2O[C@H](CO)[C@@H](O)[C@H](O)[C@H]2O)c1 | -13.7% | inactive | inactive | –
C=C1C2CCC3CC2(CC(O)C2(O)C1CC(OC1OC(CO)C(O)C(O)C1O)C2(C)C)CC3(C)O (stereo not given) | 19.6% | inactive | inactive | –
